Hits are enriched below; roughly 4.1% of the tested compounds scored in any of these assays.
Sm TGR inh: S. mansoni TGR enzyme inhibition | Q962Y6 | purified TGR, DTNB reduction, TNB absorbance 405 nm | Potency, µM (doses to about 114 µM), actives largely listed as inhibitors | 360,000 compounds, 3% hits | AID 485364; further: nearly all actives have a fitted effect of over 60% in size
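Kinetic colorimetric format: TGR-catalysed, NADPH-driven DTNB reduction monitored via TNB absorbance. Enzyme dispensed at 20 nM; compound exposure 15 min at room temperature before reaction start.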
AmpC inh detg: AmpC beta-lactamase inhibition with detergent present; P00811; AmpC hydrolysis of nitrocefin, absorbance 480 nm, 0.01% Triton; Potency, µM (top dose mostly 114 µM), hits mostly inhibitors; 370,000 compounds, 0.041% hits; AID 485294; further: nearly all actives have a fitted effect of over 25% in size
Target sequence (P00811 whole entry, looked up): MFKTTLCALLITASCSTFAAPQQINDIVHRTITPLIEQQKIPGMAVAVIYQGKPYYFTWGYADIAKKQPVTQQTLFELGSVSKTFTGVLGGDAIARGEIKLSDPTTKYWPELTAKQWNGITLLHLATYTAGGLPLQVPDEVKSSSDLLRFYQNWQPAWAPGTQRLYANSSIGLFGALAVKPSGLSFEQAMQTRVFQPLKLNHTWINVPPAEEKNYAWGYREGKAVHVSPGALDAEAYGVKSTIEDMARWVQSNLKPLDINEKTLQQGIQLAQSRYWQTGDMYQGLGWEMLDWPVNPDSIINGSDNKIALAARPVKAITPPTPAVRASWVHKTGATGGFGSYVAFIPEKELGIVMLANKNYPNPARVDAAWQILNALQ
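20 mM phosphate pH 7.0 + 0.01% (detergent screen) or 0.0001% Triton X-100; 5.3 nM AmpC reagent; cpd preinc 15 min RT; nitrocefin (800 uM stock) to start; A480 q20 s × 4 min; Activity was normalised to no-enzyme and no-compound control wells.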
FMDV antiviral: antivirals against foot and mouth disease virus | AID 1159524 | Potency, µM (titrated, usually from 57.9 µM), hits mostly inhibitors | 410,000 compounds, 1.2% hits | FMDV antiviral cell-based qHTS; calls by dose curve; tested in HEK293T cells; further: read-out not given here; nearly all actives have a fitted effect of over 45% in size
AMA1 RON2 block: disrupts binding of P. falciparum AMA1 to RON2; 360,000 compounds, 0.2% hits; Potency, µM (doses to about 58.2 µM), hits mostly inhibitors; AID 720542; AlphaScreen AMA1-biotinylated RON2 peptide binding; further: nearly all actives have a fitted effect of over 45% in size
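AMA1 (3D7) with his tag at 25 nM final met compounds first, then biotinylated RON2 peptide at 25 nM; detection used donor plus acceptor beads, 10 µg/mL apiece, read by AlphaScreen after 30 min at room temperature.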
AmpC inh no detg: blocks E. coli AmpC beta-lactamase in detergent-free assay; P00811; AmpC nitrocefin hydrolysis, absorbance 480 nm, 0.0001% Triton; Potency, µM (series often up to 57.1 µM), usual class: inhibitors; 330,000 compounds, 0.52% hits; AID 485341; further: nearly all actives have a fitted effect of over 20% in size
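AmpC (5.3 nM in the dispensed reagent) in 20 mM phosphate pH 7.0 with 0.01% (detergent screen) or 0.0001% Triton X-100 was preincubated with compounds for 15 min at room temperature. Nitrocefin was then added from an 800 uM solution, and hydrolysis was followed at 480 nm.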
Hits are given with their value; - = inactive; ? = inconclusive; . = no result shown; [ ] = remark or other dose. Unless noted, the call rests on the fitted dose curve; in most records, active means well fitted curve in the direction sought with a large enough effect; inconclusive means small, poorly fitted or top-dose-only effect, or another doubt; inactive means no such curve, though single readings can be large; an effect the other way counts as inactive or inconclusive.

SMILES | Sm TGR inh | AmpC inh detg | FMDV antiviral | AMA1 RON2 block | AmpC inh no detg
COc1cccc(C(=O)N2c3ncnn3C3(CCCCC3)[C@@H]3CCCC[C@@H]32)c1 | - | - | ? | . | .
CCN(CC)S(=O)(=O)c1ccc(NC(=O)c2ccc3c(=O)n4c(nc3c2)CCCCC4)cc1 | - | - | 28.2µM | . | .
Nc1nc2c(s1)COc1ccccc1-2 | - | - | - | - | -
Cc1cc(C)nc(Sc2nc(Cl)nc(N(c3ccccc3)c3ccccc3)n2)n1 | - | - | 35.5µM | - | -
Cc1cccc(NC(=O)CCc2ccc(C)o2)c1 | 35.5µM | - | - | - | -
O=C(O)c1ccc2c(c1)C1C=CCC1C(c1ccncc1)N2 (stereo not drawn) | 22µM | ? | - | - | -
CC(C)NC(=O)C1CCC(Cn2c(=O)c3sccc3n(CC(=O)Nc3ccccc3)c2=O)CC1 (stereo not drawn) | - | - | - | . | .
CC(C)N(CCO)Cc1nc(N2CCOCC2)c2cc(Cl)ccc2n1 | . | . | - | . | .
CCc1c(C)nc2[nH]nc(-c3ccccc3)n2c1=O | - | - | - | - | -
C/C=C\C=C/C(=O)Nc1cccc(C2=NOC3(C2)C[C@@H](C(N)=O)N(C(=O)CCCCC)C3)c1 (stereo partly drawn) | 2.51µM | - | - | - | -
CN1c2ccc([N+](=O)[O-])cc2CC2(C(=O)NC(=O)NC2=O)C1c1ccccc1 (stereo not drawn) | - | - | - | - | 4µM
CC(C)(C)C1C/C(=C/c2ccccn2)C(=O)/C(=C/c2ccccn2)C1 (stereo not drawn) | 17.8µM | ? | 3.55µM | - | -
CC(/C=N/n1c(-c2cc(C)[nH]n2)n[nH]c1=S)=C\c1ccco1 | 12.6µM | - | - | - | -
CC(=O)Nc1ccc(N=Cc2c(O)n(Cc3ccco3)c(=O)[nH]c2=O)cc1 | 25µM | - | - | - | -
CCC(=O)Nc1ccc(N2CCN(C(=O)c3cccs3)CC2)cc1 | . | - | - | - | -
COc1ccc(-c2ccc(CCC(=O)O)n2Cc2ccco2)cc1 | 25.1µM | - | - | - | -
CN1CSC2=C(C#N)C(c3cccc(OCc4ccccc4)c3)CC(=O)N2C1 (stereo not drawn) | - | ? | - | - | -
CCCc1c(-c2cccc(F)c2)ncn1CCc1ccccc1OC | . | . | ? | - | .
Cc1cc(Nc2ccc3c(c2)OCCO3)c2cc(Cl)ccc2n1 | - | - | 39.8µM | - | -
O=C(/C(=C/c1ccncc1)n1ccnc1)c1ccc(Cl)cc1Cl | - | - | 22.4µM | - | -
CCN(CC)/C(Sc1ccccc1)=C(\C(Cl)=C(Cl)Cl)[N+](=O)[O-] | 22µM | - | - | - | -
COc1ccc(Cl)cc1S(=O)(=O)Nc1cccc(-c2ccc(N3CCCC3)nn2)c1 | - | - | - | . | .
NC(=O)c1sc2nc3c(c(-c4ccco4)c2c1N)CCC3 | - | ? | . | - | -
CC(/C=N/n1cnnc1)=C\c1ccco1 | 35.5µM | ? | - | - | -
CCOc1ccccc1CNC(=O)c1cnn(-c2ccc(C)cc2)c1-n1cccc1 | - | - | - | . | .
SMILES | Sm TGR inh | AmpC inh detg | FMDV antiviral | AMA1 RON2 block | AmpC inh no detg
CCc1ccccc1NC(=O)CSc1nnc(-c2cc(OC)c(OC)c(OC)c2)o1 | - | - | - | . | .
COC(=O)c1ccc(/C=C2/SC(=S)N(CCCC(=O)Nc3ccccn3)C2=O)cc1 | - | ? | - | - | -
COCc1c(C(=O)NC2CCCC2)cnn1-c1nccc(-c2cc(C)sc2C)n1 | . | . | - | . | .
CC1=CN2C(=N)/C(=C/c3ccco3)C(=O)N=C2S1 | - | ? | - | - | -
O=C1Nc2ccccc2-n2nnnc2C1N1CCN(c2ccc(C(F)(F)F)cc2[N+](=O)[O-])CC1 (stereo not drawn) | . | . | ? | - | .
CCCCC/C=C\C/C=C\C/C=C\C/C=C\CCCC(=O)O[C@H](COCCCCCCCCCCCCCCCC)COP(=O)([O-])OCC[N+](C)(C)C | . | . | -[6.7 µM] | . | .

Assay outcomes (PubChem BioAssay)
